Measured values from PubChem BioAssay AID602478 (National Center for Advancing Translational Sciences (NCATS), 2012).
Inconclusive results are not listed. A number with no mark means an inactive call. Active and inactive are the calls of the source. Calls follow the shape of the dose curve; as a rule, active = well fitted activation curve with a large enough effect; inconclusive = small, poorly fitted or top-dose-only effect; inactive = flat fitted curve, though single readings scatter.

Each compound was assayed against Luciferin 4-monooxygenase (Photinus pyralis) (UniProt P08659) (assay: FLuc inhibitory activity for the follow-up compounds in a cell-based translational read-through assay (72 hour incubation)). Conditions: GripTite 293 FLucUGA read-through, luminescence; series mostly up to 38.3 µM; activation (luciferase signal increase): at the top concentration.
Chain of Luciferin 4-monooxygenase (Photinus pyralis) (P08659 whole entry, looked up): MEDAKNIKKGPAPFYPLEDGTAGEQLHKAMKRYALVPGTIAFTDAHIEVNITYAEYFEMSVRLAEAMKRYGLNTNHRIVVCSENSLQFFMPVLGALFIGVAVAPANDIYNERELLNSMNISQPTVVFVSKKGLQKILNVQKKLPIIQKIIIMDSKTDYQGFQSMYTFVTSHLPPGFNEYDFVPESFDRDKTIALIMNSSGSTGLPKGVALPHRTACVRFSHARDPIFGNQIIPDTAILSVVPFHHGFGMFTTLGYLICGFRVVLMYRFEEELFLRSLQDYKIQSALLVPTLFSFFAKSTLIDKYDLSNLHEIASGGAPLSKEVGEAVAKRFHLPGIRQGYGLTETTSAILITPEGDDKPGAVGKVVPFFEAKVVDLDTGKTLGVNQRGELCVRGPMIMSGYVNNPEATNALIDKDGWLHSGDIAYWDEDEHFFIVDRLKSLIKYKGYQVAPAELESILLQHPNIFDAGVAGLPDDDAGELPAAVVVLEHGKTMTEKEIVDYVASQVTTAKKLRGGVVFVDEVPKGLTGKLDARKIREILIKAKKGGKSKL
Description: NCGC Assay Overview: Firefly (Photinus pyralis) luciferase is one of the most commonly used transcriptional reporters. It is considered one of the more dynamically responsive reporters - that is, responsive to changes in reporter transcription - as it requires no post-translational modifications and is enzymatically active directly after protein synthesis (Wood, 1998). With no endogenous expression in mammalian cells and without the requirement of external excitation, it offers very little background signal, thus generally providing excellent signal to background for most assays. Previous profiling work to determine the prevalence of compounds that affect FLuc enzymatic activity (PubChem AID 411) identified that ~3% of the MLSMR library (then at ~72K) inhibited FLuc (Auld et al., 2008). […] Of the compounds identified in this profile that inhibited FLuc, 151 compounds were selected for further analysis, in an effort to better understand their mode of inhibiting FLuc. The assay described here was to determine the activity of the compounds in a cell-based firefly luciferase reporter gene assay originally designed to identify compounds that enchanced translational read-through of a FLuc cDNA that contained a premature stop codon (Auld et al., 2009; Auld et al., 2010). Compounds that enhance translational read-through or compounds that stabilize FLuc intracellularly are identified as active compounds in the assay.
NCGC Assay Protocol Summary: Reagents: Transient transfection of FlucUGA construct: TransFast Transfection Reagent (Promega #E2431); FLucUGA construct (refer to Auld et al., 2009) #GripTite 293 MSR Cell Line (Invitrogen #R795-07) #Complete growth media: DMEM (Invitrogen #11965), 10% HIFBS, 0.1mM MEM NEAA, 5mL/L pen-strep (of 5000U/mL stock), 600ug/mL Geneticin #Assay media: DMEM without phenol red (Invitrogen #21063), 5% charcoal-stripped HIFBS (Hyclone #SH30071.03), 0.1mM MEM NEAA In-house detection reagent: 300mM Tris-HCl, 300mM Trizma base, 300mM MgCl, 1% Triton-X100, 5mM DTT, 500uM Coenzyme A trilithium salt (Sigma #C3019),450uM ATP (Sigma #A7699), 1mM D-luciferin sodium salt monohydrate (Biosynth #L8240) Control compounds used were two known firefly luciferase inhibitors (3-(5-(3-chlorophenyl)-1,2,4-oxadiazol-3-yl)benzoic acid and 5-(2-fluorophenyl)-3-phenyl-1,2,4-oxadiazole), and DMSO. Assay Summary: Transient transfection of FlucUGA construct: Day 1: GripTite cells were plated in T175 flasks at a density of 1.75 x 10^7 cells/T175 flask in complete growth media without Geneticin and allowed to grow ON in a 37 degrees Celsius incubator. Day 2: Cells in T175 flask were transfected - with 10ug of DNA and 30uL Transfast in 12mL complete growth media without serum and without Geneticin for 4 hours at 37 degrees Celsius. After incubation, cells were trypsinized, spun down, and resuspended to a concentration of 3.3 x 10^5 cells/mL in assay media. 6uL of cells in assay buffer were dispensed at 2000cells/well (3.3 x 10^5 cells/mL) into Greiner solid-white TC-treated 1536-well plates using a Multidrop Combi (Thermo Fisher Scientific). Plates were incubated for one hour at 37 degree Celsius, 95% humidity, 5% CO2. These assay plates were then treated with 23nL of compound or DMSO using a Kalypsys pin tool, which allows for delivery of a 12-point titration of each compound to the assay plate, with a final compound concentration ranging from approximately ~38uM to 0.2nM. Assay plates were then incubated for 72 hours. After incubation, plates were washed three times with DPBS (7uL/well). After the third wash, 6uL of DPBS was added to each well. 3uL of 3X luciferase detection reagent was then added to each well using a flying reagent dispenser (FRD). After a 15 minute incubation to allow for cell lysis, luciferase activity was measured using a ViewLux CCD imager (PerkinElmer), with an average exposure time of 2-12 seconds.
In the case of `COc1ccc2nc(NC(=O)c3cnccn3)sc2c1`, the Potency is reported as 3.56 µM (active).
In the case of `Cc1ccc(S(=O)(=O)N2CCOCC2)cc1C(=O)Nc1ccccc1C(=O)O`, the “activation (luciferase signal increase)” value is reported as -2.13%.
In the case of `Cc1ccc(NS(=O)(=O)c2ccc(Cl)c(C(=O)Nc3cccc(C(=O)O)c3)c2)cc1`, the “activation (luciferase signal increase)” value is reported as 5.38%.
With `CC(=O)Nc1cccc(-c2nc3ccccc3s2)c1C` the “activation (luciferase signal increase)” value was 6.4%.
With `COc1ccc2nc(NC(=O)c3ccc([N+](=O)[O-])o3)sc2c1` the Potency was 20 µM (active).
`CCOc1ccc2nc(NC(=O)c3ccccc3)sc2c1` was tested, and the Potency was 1.79 µM (active).
With `O=C(O)c1cccc(NC(=O)c2ccccc2NC(=O)c2ccco2)c1` the “activation (luciferase signal increase)” value was 10.3%.
`O=C(Nc1ccccc1C(=O)O)c1cc(S(=O)(=O)Nc2cccc(F)c2)ccc1Cl` was tested, and the “activation (luciferase signal increase)” value was -2.5%.
In the case of `O=C(Nc1ccccc1C(=O)O)c1cccc(S(=O)(=O)N2CCCC2)c1`, the “activation (luciferase signal increase)” value is reported as 4.36%.
With `COc1ccc2nc(NC(=O)c3nc(S(=O)(=O)Cc4ccc(C)cc4)ncc3Cl)sc2c1` the “activation (luciferase signal increase)” value was -4.78%.
For `COc1ccc2nc(NC(=O)c3ccc(S(=O)(=O)N4CCCC(C)C4)cc3)sc2c1` (stereo unspecified), the “activation (luciferase signal increase)” value was 3.44%.
`CCn1c(C)nc2cc(-c3nc4n(n3)Cc3ccccc3-4)ccc21` was tested, and the Potency was 0.0798 µM (active).
With `COc1ccc(-c2nc3ccccc3s2)cc1NC(=O)c1ccc(F)cc1` the “activation (luciferase signal increase)” value was 1.16%.
In the case of `COc1cccc(-c2nc3ccccc3s2)c1`, the Potency is reported as 3.56 µM (active).
For `O=C(Nc1ccccc1C(=O)O)c1cccc(NC(=O)c2ccccc2Cl)c1`, the “activation (luciferase signal increase)” value was 5.43%.
In the case of `CC(C)C(=O)Nc1cccc(C(=O)Nc2ccccc2C(=O)O)c1`, the “activation (luciferase signal increase)” value is reported as 6.56%.
